# Reference: ChEMBL document CHEMBL3988442, “University of Dundee, Small-Polar-MMV Screening Library” (2021)
# Assays:
# [1] = target: T1, Aspartate--tRNA(Asp/Asn) ligase (Mycobacterium tuberculosis (strain ATCC 25618 / H37Rv)) (UniProt P9WFW3); test: Assay for Asp RNA synthetase-1 from Mycobacterium tuberculosis; assay type: functional; parameters: scale not given: direction of the effect not stated beside the values; details: 30 µM; further: in the data most compounds retested in dose-response had high values
# T1 sequence (whole entry): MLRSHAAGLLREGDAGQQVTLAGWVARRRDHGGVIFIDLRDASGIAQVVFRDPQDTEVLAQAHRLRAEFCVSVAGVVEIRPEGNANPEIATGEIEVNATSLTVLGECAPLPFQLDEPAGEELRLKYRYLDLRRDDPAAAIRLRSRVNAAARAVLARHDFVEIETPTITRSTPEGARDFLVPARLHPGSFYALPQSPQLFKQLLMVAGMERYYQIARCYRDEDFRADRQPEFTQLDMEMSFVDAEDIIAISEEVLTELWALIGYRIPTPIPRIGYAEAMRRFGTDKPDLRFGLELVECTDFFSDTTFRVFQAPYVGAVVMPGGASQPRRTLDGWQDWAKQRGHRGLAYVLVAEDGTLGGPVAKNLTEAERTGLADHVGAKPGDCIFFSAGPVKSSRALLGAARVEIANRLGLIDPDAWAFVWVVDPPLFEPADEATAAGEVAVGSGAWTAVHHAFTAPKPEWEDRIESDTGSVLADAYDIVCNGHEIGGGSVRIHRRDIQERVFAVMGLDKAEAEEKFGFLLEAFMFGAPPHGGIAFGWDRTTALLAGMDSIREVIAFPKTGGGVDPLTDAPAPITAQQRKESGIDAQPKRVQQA
# [2] = target: Shiga toxin 2 (Escherichia coli O157:H7) (UniProt P09385+P09386); test: E. coli 0.157:H7 Shiga Toxin SOP - stx2 screening assay; assay type: functional; parameters: scale not given: direction of the effect not stated beside the values; details: 30 µM
SMILES,Percent Effect [1],Percent Effect [2]
CC(C)c1nc(CC(=O)Nc2nc(CN3CCCCCC3)cs2)cs1,-0.836%,-37.6%
O=C(CS(=O)(=O)CC1CCCCC1)NC1CCCCNC1=O (configuration not stated),-4.37%,-23%
Cc1ccc(NC(=O)CNc2cccc3c2CCCC3)c(Br)c1,-0.719%,7.99%
O=S(=O)(c1cccs1)N1CCCn2cnc(CN3CCCC3)c2C1,6.2%,-4.47%
Cc1cncc(C2CCCN(Cc3cccn3C)C2)n1 (configuration not stated),0.162%,10.2%
CC1CN(Cc2noc(C3CC3)n2)CCN1Cc1nccn1C (configuration not stated),-4.25%,-11.1%
CC(=O)NCCN1CCC(c2cccs2)CC1,-5.78%,1.86%
c1cc2n(n1)CC(CNCc1ccc(OC3CCCCC3)nc1)CN2 (configuration not stated),-3.37%,-39.3%
CC(C)c1nc(C2CCCN2Cc2ccno2)no1 (configuration not stated),1.46%,1.7%
O=C(NCC1CCCO1)c1c(-n2cnnn2)sc2c1CCC2 (configuration not stated),1.11%,2.95%
CN(C)CCN1CCCC12CCN(C(=O)c1cccn1C)CC2,-5.96%,-0.241%
CCN1CC(C(=O)NCc2ccccc2-n2cccn2)CC1=O (configuration not stated),7.12%,20.1%
Cn1cc(CN2CCCC3(CCN(c4nncs4)C3)C2)cn1 (configuration not stated),6.31%,-11.3%
O=C(NCCNC(=O)c1scnc1Cl)c1ccccc1,2.84%,-34.6%
CS(=O)(=O)c1ccc(CNC(=O)N2CCC(c3ccccc3)CC2)cc1,-2.06%,7.64%
COCC(c1cccc(C(F)(F)F)c1)N(C)C(=O)c1cc(C)n[nH]1 (configuration not stated),1.86%,24.9%
O=C(CCc1cscn1)NS(=O)(=O)c1ccc2ccccc2c1,-3.43%,11.4%
O=C(NCCCn1nc2ccccn2c1=O)NC1CCC(O)CC1 (configuration not stated),4.86%,-44.5%
Cc1ccc(CNC(CN2CCN(C)CC2)c2ccccc2)cc1 (configuration not stated),3.88%,-2.09%

SMILES,Percent Effect [1],Percent Effect [2]
O=C1NCCN1C1CCN(Cc2ccccn2)CC1,-1.42%,-6.38%
Cc1ncc(CNC(=O)Cc2ccc(Cl)cc2)c(C2CCCN2C)n1 (configuration not stated),0.551%,15.8%
CSc1ccc(NC(=O)Nc2ccc3c(c2)N(S(C)(=O)=O)CC3)cc1,-2.32%,-21.8%
COc1c(CNC(c2nccn2C)C(C)C)c(C)nn1C (configuration not stated),0.122%,16.3%
Cc1nc(C2CCCN(C(=O)c3ccc(N4CCCC4)nc3)C2)no1 (configuration not stated),-2.58%,-1.41%
COc1cc(N2C[C@@H]3COC[C@]3(COc3ccc(C#N)cn3)C2)ncn1,-1.45%,11.9%
COc1ccc(CN2CCn3cc(CN4CCN(C)CC4)nc3C2)cc1,-1.67%,10.3%
O=C(NCC1CC1)C1CSCN1S(=O)(=O)c1cccc(F)c1 (configuration not stated),2.56%,-5.9%
CN(C)c1ncc(-c2cc(C(=O)O)n(CC3CC3)c2)cn1,0.577%,2.77%
O=C(c1nc(-c2ccc3cc[nH]c3c2)no1)N1CCCC1,-0.958%,-77.4%
COc1c(C2CCCN2Cc2cc(C)no2)c(C)nn1C (configuration not stated),3.61%,18.1%
Cc1cccc(NC(=O)Cn2ncc(SCC(N)=O)c(Cl)c2=O)c1C,-2.73%,5.03%
COC(=O)C(c1cc(F)ccc1F)N(C)C(=O)c1cccnc1O (configuration not stated),-4.32%,8.11%
COCC1c2c(cnn2CC2CCOCC2)CCN1Cc1ccoc1 (configuration not stated),0.211%,-9.29%
Cc1cc(CN(C)C(=O)NC2CCCN(c3ncccn3)C2)no1 (configuration not stated),-1.17%,33.3%
Cc1ccnc(OCC(=O)N2CCC(C(N)=O)CC2)n1,-6.44%,1.84%
CCCc1nc(C)c(C(=O)NS(=O)(=O)c2ccc(C#N)cc2)s1,0.836%,8.1%
Cc1cnn(CCNCCCOc2ccccc2)c1,-1.12%,-1.37%
O=C(Cc1ccc(-n2cccn2)cc1)N1CCCC(n2cccn2)C1 (configuration not stated),-2.94%,-22.3%

SMILES,Percent Effect [1],Percent Effect [2]
Cc1nnc2n1CCN(C(C(=O)NC1CC1)c1ccccc1)C2 (configuration not stated),-4.48%,15.2%
CSCC(C)(O)CNC(=O)c1ccc(Br)cc1C (configuration not stated),-3.46%,-16%
Cc1nnc(N2CC[C@H]3C[C@H](C(=O)N4CCOCC4)O[C@H]3C2)s1,3.25%,-4.69%
OCCn1nccc1C1CCN(CCCOc2ccc(F)cc2)CC1,1.85%,4.26%
Cc1cccc(OCCC(=O)N2CCCN(C(N)=O)CC2)c1C,0.542%,7.91%
O=C(NCC1CC1)[C@H]1CC[C@@H]2[C@@H](CCN2Cc2ccoc2)O1,-5.12%,0.319%
COCc1cccc(NS(=O)(=O)c2cc(C(=O)O)cs2)c1,0.144%,-27.7%
COCCN1CCC2(CC1)CC(COC)N(c1ncccn1)C2 (configuration not stated),0.446%,-9.07%
COC(=O)COc1cccc(NS(=O)(=O)c2cc(C(=O)O)cs2)c1,-3.15%,-53.3%
CCc1nnc2n1CCN(C(=O)c1ccc3[nH]cnc3c1)C2,-2.2%,-13.3%
Cc1nc(CN2C[C@@H]3CN(C(=O)c4cccn4C)C[C@@H]3C2=O)cs1,-0.382%,-4.43%
COc1ccc(C(=O)N2C[C@@H](C(=O)O)[C@H](c3ccccc3C)C2)c(O)c1,8.11%,0.95%
CCOCC1CN(Cc2ccc(OC)cc2)Cc2nn(C)cc21 (configuration not stated),11.4%,-5.58%
O=C(C1CC1)N1CCC(c2nc(O)c3c(n2)CCN(C2CCCC2)C3)C1 (configuration not stated),-2.25%,-11.5%
CC(C)Nc1nc(N2CCCC2)nc2c1CN(C(C)C)CC2,2.18%,-118%
O=C(CCc1cnn(-c2ccccc2)c1)N1CCCC(n2cccn2)C1 (configuration not stated),-0.589%,26.2%
CNc1cc(CNC(=O)c2ccccc2)nc(-c2ccncc2)n1,-4.09%,11.3%
CCOC(=O)c1sc2ccsc2c1CNC(=O)C(C)(C)C#N,0.67%,16.1%
